Inconclusive results are not listed. Where a call stands in place of a potency, no number is given. Unmarked numbers belong to inactive results. Active and inactive are the calls of the source. The call rests on the fitted dose curve; in most records, active means well fitted activation curve with a large enough effect in the repeat runs; inconclusive means weak or mixed curves; inactive means flat fitted curve, though single readings scatter.
Assay: A CellTox Green Cytotoxicity Assay to monitor cytotoxicity in HEK293 cells - 40 hour (AID 1224871); further: nearly all actives have a fitted effect of over 45% in size
Conditions: CellTox Green fluorescence; series mostly up to 76.8 µM
From the text: National Center for Advancing Translational Sciences [NCATS]
NIH Chemical Genomics Center [NCGC]
U.S. Environmental Protection Agency [EPA]
National Institutes of Environmental Health Sciences [NIEHS]
National Toxicology Program [NTP]
Cell-based models are critical for drug discovery. Determining the natural cytotoxic effects resulting from test compounds is an essential research activity. A CellTox Green Cytotoxicity Assay to monitor cytotoxicity in real time of continues cell culture during 40 hours of the compound treatment was used to screen Tox21 10K library compounds in Hek293 cells. CellTox Green Cytotoxicity Assay is a nonlytic, homogeneous, biofluorescent method to measure cytotoxicity in cell culture after experimental manipulation. The assay system uses a proprietary asymmetric cyanine dye that is excluded from viable cells but preferentially stains the dead cell's DNA. […] Viable cells produce no appreciable increases in fluorescence. Therefore, the fluorescence signal produced by the binding interaction with dead cell DNA is proportional to cytotoxicity.
The mixture of Hek293 cell suspension and reagents were dispensed at 600cells/6 ul/well in 1536-well tissue culture treated black solid bottom plates using a Multidrop dispenser. After the assay plates were incubated at a 37 C/5% CO2 incubator for 5 hours, 23 nL of compounds dissolved in DMSO, positive and negative controls was transferred to the assay plate by a pintool work station. The plates were incubated at 37 C for 40 hours. The fluorescence intensity were measured at 0h, 8h, 16h, 24h, 32h and 40h time points using ViewLux plate reader during compound treatment.
Potency means the concentration at half of the fitted maximal effect.

| Compound | Potency | cytotoxicity increase |
| --- | --- | --- |
| CS(=O)(=O)c1ccc([C@@H](O)[C@@H](CF)NC(=O)C(Cl)Cl)cc1 | inactive | – |
| CC(Oc1c(Cl)cccc1Cl)C1=NCCN1 (stereo not given) | inactive | – |
| Nc1ccc2ccccc2c1S(=O)(=O)O | inactive | – |
| CC(C)=CCC[C@](C)(O)[C@@H]1CC=C(C)CC1 | 49 µM (active) | – |
| CC(C)C[C@H](NC(=O)OCC1c2ccccc2-c2ccccc21)C(=O)O | inactive | – |
| CCCCCCCCOC(=O)CCCCCCCCC(=O)OCCCCCCCC | inactive | – |
| O=C(O)c1cccc(Cl)c1Cl | inactive | – |
| Cc1ccsc1C(=CCCN1CCC[C@@H](C(=O)O)C1)c1sccc1C | inactive | – |
| O=C1CCN(c2ccccc2)N1 | inactive | – |
| OCC(CBr)(CBr)CBr | inactive | – |
| CN1CCN(C2=Nc3ccccc3Oc3ccc(Cl)cc32)CC1 | inactive | – |
| Cc1ccc(C)c(N)c1 | inactive | – |
| NS(=O)(=O)c1cc(-c2nn[nH]n2)c(NCc2cccs2)cc1Cl | inactive | – |
| CCCNC(C)(C)COC(=O)c1ccccc1 | inactive | – |
| CN(C)C(=O)NC1(c2ccccc2)CCN(CCC[C@]2(c3ccc(Cl)c(Cl)c3)CCCN(C(=O)c3ccccc3)C2)CC1 | – | 31% [at 15.8 µM] |
| CCC(=O)O[C@]1(C(=O)SCF)[C@H](C)C[C@H]2[C@@H]3C[C@H](F)C4=CC(=O)C=C[C@]4(C)[C@@]3(F)[C@@H](O)C[C@@]21C | inactive | – |
| CCN1CC(CCN2CCOCC2)C(c2ccccc2)(c2ccccc2)C1=O (stereo not given) | inactive | – |
| CC/C=C\CCOC(=O)C(C)C | inactive | – |
| CC(C)OC(C)C | inactive | – |
| CCCS(=O)c1ccc2nc(NC(=O)OC)[nH]c2c1 (stereo not given) | inactive | – |

| Compound | Potency | cytotoxicity increase |
| --- | --- | --- |
| Cc1onc(-c2ccccc2)c1C(=O)Cl | inactive | – |
| CCc1nnc(NS(=O)(=O)c2ccc(N)cc2)s1 | inactive | – |
| CCN(CCCc1ccccc1)CCCc1ccccc1 | inactive | – |
| CCOC(=O)[C@H](CCc1ccccc1)N[C@@H](C)C(=O)N1Cc2cc(OC)c(OC)cc2C[C@H]1C(=O)O | inactive | – |
| CC1CN(c2ccccc2)NC1=O (stereo not given) | inactive | – |
| CC(C)Nc1nc(N)nc(Cl)n1 | inactive | – |
| CC(C)(C)c1cccc(O)c1 | inactive | – |
| COC(=O)N[C@H](C(=O)N[C@@H](Cc1ccccc1)[C@@H](O)CN(Cc1ccc(-c2ccccn2)cc1)NC(=O)[C@@H](NC(=O)OC)C(C)(C)C)C(C)(C)C | inactive | – |
| NC1=NCC2c3ccccc3Cc3ccccc3N12 (stereo not given) | inactive | – |
| O=C(CCCl)NCc1ccccc1 | inactive | – |
| NCCCN1CCN(CCCN)CC1 | inactive | – |
| NC(=O)NS(=O)(=O)c1ccc(Cl)cc1 | inactive | – |
| CCCCNc1cc(C(=O)O)cc(S(N)(=O)=O)c1Oc1ccccc1 | inactive | – |
| CCCCNC(=S)NCCCC | inactive | – |
| CC(C)C(=O)OCC(C)(C)C(O)C(C)C (stereo not given) | inactive | – |
| CCCCCCOc1ccc(N)cc1 | 43.6 µM (active) | – |
| CC(C)NC[C@@H](O)COc1cccc2ccccc12 | inactive | – |
| O=S(=O)(O)C(F)(F)F | inactive | – |
| CC(=O)OC1C2(C)CCC(C2)C1(C)C (stereo not given) | inactive | – |
| Cc1cc2nc(N)sc2cc1C | inactive | – |

From PubChem BioAssay (Tox21)
